Assay results reported in paper PMC7862700, “An all-to-all approach to the identification of sequence-specific readers for epigenetic DNA modifications on cytosine”.

Columns and labels:
Experiment in all cases: DAPPL (digital affinity profiling via proximity ligation, sequencing); 10 mM Tris-HCl pH 7.5, 50 mM NaCl, 1 mM DTT, 4% glycerol, room temperature, 30 min; GST-TFs on glutathione beads, 16-mer random dsDNA library, 0.1% formaldehyde crosslink after washing; high values mean tight binding
HSF1 = HSF1 (Homo sapiens, UniProt Q00613 1-529); conditions: protein: recombinant; tags: N-terminal GST; chain copies: 3; dsDNA, one strand shown
HSF1, sequence (Q00613 whole entry, the tested form may be a part): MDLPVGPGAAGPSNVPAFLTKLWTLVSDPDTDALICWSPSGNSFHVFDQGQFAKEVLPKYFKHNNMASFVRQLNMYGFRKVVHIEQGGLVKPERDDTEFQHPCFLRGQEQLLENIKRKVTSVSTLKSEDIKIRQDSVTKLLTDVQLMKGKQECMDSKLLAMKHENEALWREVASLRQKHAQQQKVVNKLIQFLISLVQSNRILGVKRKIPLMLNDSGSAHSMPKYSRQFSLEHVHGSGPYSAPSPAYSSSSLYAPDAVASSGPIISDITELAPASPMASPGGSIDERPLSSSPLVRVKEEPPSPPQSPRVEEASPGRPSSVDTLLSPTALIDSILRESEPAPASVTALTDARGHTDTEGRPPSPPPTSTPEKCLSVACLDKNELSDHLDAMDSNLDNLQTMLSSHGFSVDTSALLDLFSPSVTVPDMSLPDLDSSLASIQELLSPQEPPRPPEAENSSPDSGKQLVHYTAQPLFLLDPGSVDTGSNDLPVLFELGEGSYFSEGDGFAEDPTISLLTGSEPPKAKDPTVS
Procedure, shortened: (§1)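 GST fusions of human transcription factors were expressed in yeast and captured with glutathione beads. Once given DNA barcodes and pooled alongside a tag-only sample, they were incubated for 30 min at room temperature with 200 nmole of a random double-stranded 16-mer DNA library in Tris/NaCl/DTT/glycerol buffer, then washed, crosslinked (0.1% formaldehyde), proximity-ligated, PCR-amplified and sequenced on an Illumina NextSeq500. The binding signal of each hexamer is its read frequency for a factor divided by its frequency for the tag-only sample.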

ELK1 = molecular target: T1, ELK1 (Homo sapiens, UniProt P19419 1-428); conditions: protein: recombinant; tags: N-terminal GST; dsDNA, one strand shown
T1 sequence: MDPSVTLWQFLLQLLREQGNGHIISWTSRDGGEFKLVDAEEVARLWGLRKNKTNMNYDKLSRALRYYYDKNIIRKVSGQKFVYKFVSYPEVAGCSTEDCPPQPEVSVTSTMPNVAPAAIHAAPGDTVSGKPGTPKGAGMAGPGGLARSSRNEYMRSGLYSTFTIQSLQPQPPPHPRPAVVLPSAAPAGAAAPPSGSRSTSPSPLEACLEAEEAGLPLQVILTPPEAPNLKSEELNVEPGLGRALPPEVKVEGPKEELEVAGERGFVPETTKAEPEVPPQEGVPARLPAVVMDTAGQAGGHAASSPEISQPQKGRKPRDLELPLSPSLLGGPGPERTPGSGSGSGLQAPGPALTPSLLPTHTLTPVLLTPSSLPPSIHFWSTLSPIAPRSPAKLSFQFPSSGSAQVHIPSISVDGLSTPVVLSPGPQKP
Procedure, shortened: as §1

GABPA = molecular target: T2, GABPA (Homo sapiens, UniProt Q06546 1-454); conditions: protein: recombinant; tags: N-terminal GST; dsDNA, one strand shown
T2 sequence: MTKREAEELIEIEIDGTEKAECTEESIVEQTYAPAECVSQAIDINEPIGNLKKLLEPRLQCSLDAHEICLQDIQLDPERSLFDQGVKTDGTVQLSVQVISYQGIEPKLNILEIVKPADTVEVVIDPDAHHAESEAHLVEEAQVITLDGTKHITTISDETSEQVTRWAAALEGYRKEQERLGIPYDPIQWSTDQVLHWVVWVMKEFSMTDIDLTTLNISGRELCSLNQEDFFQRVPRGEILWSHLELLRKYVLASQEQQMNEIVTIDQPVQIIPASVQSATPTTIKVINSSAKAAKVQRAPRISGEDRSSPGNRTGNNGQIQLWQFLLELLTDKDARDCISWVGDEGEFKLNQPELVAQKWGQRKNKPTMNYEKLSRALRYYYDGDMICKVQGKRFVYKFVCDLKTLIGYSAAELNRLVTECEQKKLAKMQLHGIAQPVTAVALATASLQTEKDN
Procedure, shortened: as §1

ELF1 = ELF1 (Homo sapiens, UniProt P32519 1-619); conditions: protein: recombinant; tags: N-terminal GST; dsDNA, one strand shown
ELF1, sequence (P32519 whole entry): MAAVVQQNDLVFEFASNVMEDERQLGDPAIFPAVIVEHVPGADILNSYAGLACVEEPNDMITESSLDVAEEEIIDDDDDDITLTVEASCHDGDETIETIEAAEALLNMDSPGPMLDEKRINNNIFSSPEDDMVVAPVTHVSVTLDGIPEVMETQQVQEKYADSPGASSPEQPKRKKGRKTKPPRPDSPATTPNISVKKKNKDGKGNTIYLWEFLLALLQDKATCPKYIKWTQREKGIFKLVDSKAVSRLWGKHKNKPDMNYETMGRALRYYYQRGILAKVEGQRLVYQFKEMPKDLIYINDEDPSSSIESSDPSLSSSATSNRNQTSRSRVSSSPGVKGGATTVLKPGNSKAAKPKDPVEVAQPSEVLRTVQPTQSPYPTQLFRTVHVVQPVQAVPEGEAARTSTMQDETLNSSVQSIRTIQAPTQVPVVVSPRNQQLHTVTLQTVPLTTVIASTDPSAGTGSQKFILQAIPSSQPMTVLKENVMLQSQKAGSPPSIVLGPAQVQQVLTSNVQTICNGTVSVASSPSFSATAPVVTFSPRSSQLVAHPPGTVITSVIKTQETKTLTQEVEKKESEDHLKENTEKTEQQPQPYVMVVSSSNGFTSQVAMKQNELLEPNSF
Procedure, shortened: as §1

EHF = molecular target: T3, EHF (Homo sapiens, UniProt Q9NZC4 1-300); conditions: protein: recombinant; tags: N-terminal GST; dsDNA, one strand shown
T3 sequence: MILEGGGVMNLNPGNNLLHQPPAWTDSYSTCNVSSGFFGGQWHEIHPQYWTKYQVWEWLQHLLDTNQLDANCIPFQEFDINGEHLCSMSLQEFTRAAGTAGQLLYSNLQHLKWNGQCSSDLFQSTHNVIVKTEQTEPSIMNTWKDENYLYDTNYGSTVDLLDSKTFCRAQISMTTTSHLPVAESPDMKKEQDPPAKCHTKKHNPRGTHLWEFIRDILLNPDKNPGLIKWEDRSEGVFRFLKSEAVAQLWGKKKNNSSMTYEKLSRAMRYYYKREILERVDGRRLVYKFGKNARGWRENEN
Procedure, shortened: as §1

SPIB = SPIB (Homo sapiens, UniProt Q01892 1-262); conditions: protein: recombinant; tags: N-terminal GST; dsDNA, one strand shown
SPIB, sequence (Q01892 whole entry): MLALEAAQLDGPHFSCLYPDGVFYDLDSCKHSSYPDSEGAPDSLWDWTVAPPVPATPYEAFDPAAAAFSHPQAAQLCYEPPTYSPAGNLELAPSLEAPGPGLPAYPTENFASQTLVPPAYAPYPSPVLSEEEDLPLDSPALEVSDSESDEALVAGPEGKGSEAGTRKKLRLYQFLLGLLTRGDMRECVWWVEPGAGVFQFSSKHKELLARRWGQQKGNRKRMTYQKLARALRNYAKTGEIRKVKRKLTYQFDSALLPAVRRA
Procedure, shortened: as §1

ELK3 = molecular target: T4, ELK3 (Homo sapiens, UniProt P41970 1-407); conditions: protein: recombinant; tags: N-terminal GST; dsDNA, one strand shown
T4 sequence: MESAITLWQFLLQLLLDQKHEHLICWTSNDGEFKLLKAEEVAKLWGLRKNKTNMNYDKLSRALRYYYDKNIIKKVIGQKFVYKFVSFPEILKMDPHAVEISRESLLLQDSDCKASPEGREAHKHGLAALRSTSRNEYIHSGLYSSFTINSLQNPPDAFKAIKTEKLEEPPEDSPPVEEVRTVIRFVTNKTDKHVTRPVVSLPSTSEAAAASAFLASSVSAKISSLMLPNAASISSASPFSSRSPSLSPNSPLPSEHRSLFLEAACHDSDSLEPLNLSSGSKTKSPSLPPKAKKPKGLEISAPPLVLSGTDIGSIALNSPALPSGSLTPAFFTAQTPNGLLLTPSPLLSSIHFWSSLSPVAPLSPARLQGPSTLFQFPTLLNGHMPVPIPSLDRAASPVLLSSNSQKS
Procedure, shortened: as §1

SPIC = molecular target: T5, SPIC (Homo sapiens, UniProt Q8N5J4 1-248); conditions: protein: recombinant; tags: N-terminal GST; dsDNA, one strand shown
T5 sequence: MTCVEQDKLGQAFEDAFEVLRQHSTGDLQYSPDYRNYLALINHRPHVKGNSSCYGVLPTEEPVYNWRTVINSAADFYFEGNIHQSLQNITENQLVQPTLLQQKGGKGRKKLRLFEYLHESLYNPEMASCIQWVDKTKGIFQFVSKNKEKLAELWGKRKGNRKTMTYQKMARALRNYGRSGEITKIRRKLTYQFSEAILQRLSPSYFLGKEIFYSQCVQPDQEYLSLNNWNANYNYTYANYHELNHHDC
Procedure, shortened: as §1

ELF4 = ELF4 (Homo sapiens, UniProt Q99607 1-663); conditions: protein: recombinant; tags: N-terminal GST; dsDNA, one strand shown
ELF4, sequence (Q99607 whole entry): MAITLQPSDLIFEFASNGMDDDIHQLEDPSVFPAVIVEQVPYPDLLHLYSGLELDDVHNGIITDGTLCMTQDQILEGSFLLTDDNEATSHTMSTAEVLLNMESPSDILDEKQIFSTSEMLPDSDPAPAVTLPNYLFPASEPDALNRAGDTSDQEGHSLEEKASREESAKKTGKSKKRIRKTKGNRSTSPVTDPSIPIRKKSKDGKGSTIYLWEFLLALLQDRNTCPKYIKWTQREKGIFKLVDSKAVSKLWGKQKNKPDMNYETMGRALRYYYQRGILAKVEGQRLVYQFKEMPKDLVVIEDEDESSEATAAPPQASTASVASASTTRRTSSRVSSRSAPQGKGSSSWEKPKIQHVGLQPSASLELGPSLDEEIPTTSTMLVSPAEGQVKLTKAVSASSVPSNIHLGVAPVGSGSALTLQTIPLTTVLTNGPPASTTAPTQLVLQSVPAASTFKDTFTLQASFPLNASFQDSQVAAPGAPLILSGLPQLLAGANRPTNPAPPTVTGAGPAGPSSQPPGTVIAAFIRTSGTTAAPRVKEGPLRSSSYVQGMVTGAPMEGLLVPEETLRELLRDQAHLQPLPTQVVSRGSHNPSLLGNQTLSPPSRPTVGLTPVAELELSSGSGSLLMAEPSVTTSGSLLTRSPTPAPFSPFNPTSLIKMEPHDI
Procedure, shortened: as §1

ELF3 = molecular target: T6, ELF3 (Homo sapiens, UniProt P78545 1-371); conditions: protein: recombinant; tags: N-terminal GST; dsDNA, one strand shown
T6 sequence: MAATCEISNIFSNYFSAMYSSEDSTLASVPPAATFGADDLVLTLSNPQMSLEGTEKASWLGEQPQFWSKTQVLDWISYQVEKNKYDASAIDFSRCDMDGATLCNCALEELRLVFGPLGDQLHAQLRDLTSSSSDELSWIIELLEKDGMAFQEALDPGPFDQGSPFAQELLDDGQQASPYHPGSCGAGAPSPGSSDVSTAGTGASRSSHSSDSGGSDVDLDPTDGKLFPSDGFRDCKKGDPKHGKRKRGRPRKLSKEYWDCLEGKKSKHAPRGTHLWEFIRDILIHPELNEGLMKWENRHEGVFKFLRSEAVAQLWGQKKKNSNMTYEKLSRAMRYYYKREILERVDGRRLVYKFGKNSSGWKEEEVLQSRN
Procedure, shortened: as §1

ERF = molecular target: T7, ERF (Homo sapiens, UniProt P50548 1-548); conditions: protein: recombinant; tags: N-terminal GST; dsDNA, one strand shown
T7 sequence: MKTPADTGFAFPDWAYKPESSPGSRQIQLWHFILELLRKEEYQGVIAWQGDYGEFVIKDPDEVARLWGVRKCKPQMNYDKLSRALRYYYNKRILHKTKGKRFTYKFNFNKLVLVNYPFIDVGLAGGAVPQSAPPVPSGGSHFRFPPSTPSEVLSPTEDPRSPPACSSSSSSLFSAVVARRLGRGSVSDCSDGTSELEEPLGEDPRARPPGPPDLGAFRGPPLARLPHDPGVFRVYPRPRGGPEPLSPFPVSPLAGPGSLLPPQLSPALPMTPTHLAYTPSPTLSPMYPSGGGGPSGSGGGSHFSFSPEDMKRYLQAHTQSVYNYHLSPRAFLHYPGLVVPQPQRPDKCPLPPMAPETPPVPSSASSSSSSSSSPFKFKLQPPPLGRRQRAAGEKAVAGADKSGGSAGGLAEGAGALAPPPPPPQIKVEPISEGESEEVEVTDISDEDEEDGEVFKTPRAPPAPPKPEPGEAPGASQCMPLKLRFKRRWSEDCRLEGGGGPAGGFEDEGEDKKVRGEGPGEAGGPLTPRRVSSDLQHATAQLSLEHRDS
Procedure, shortened: as §1

ETS2 = molecular target: T8, ETS2 (Homo sapiens, UniProt P15036 1-469); conditions: protein: recombinant; tags: N-terminal GST; dsDNA, one strand shown
T8 sequence: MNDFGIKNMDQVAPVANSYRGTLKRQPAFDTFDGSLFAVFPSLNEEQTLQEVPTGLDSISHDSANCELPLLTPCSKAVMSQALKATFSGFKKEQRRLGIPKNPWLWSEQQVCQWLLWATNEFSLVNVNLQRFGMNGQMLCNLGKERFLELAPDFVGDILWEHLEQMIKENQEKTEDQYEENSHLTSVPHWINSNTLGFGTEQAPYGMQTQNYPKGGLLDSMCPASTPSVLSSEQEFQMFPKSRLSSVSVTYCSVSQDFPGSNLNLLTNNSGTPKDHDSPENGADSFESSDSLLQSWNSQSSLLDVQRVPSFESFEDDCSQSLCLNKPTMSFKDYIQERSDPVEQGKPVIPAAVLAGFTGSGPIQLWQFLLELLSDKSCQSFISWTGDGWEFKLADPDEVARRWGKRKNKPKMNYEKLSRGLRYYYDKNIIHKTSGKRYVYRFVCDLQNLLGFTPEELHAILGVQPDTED
Procedure, shortened: as §1

Row | Sequence | binding signal (HSF1) | binding signal (ELK1) | binding signal (GABPA) | binding signal (ELF1) | binding signal (EHF) | binding signal (SPIB) | binding signal (ELK3) | binding signal (SPIC) | binding signal (ELF4) | binding signal (ELF3) | binding signal (ERF) | binding signal (ETS2)
1 | ACGAGA | 1.14 fold enrichment (6-mer frequency, TF over GST control) | – | – | – | – | – | – | – | – | – | – | –
2 | GCCGAA | 1.14 fold enrichment (6-mer frequency, TF over GST control) | 1 fold enrichment (6-mer frequency, TF over GST control) | 1.02 fold enrichment (6-mer frequency, TF over GST control) | 1.01 fold enrichment (6-mer frequency, TF over GST control) | 1.03 fold enrichment (6-mer frequency, TF over GST control) | 1.02 fold enrichment (6-mer frequency, TF over GST control) | 1.06 fold enrichment (6-mer frequency, TF over GST control) | 1.09 fold enrichment (6-mer frequency, TF over GST control) | 1.06 fold enrichment (6-mer frequency, TF over GST control) | 1.02 fold enrichment (6-mer frequency, TF over GST control) | 1.05 fold enrichment (6-mer frequency, TF over GST control) | 1.04 fold enrichment (6-mer frequency, TF over GST control)
